Screening results as filed in PubChem.
Compounds with a hit are over-represented: about 3.9% of the library has one in this group of screens.
HepG2 viability: counter-screen for TGF-b inhibitors: cytotoxicity in HepG2 cells; Potency, µM (series often up to 46.1 µM), without a hit: at the top dose activity change, negative = cytotoxicity, usual class: cytotoxic; 0.76% of 410,000 active; HepG2 CAGA-GFP viability, ATP luminescence, 18 h
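CellTiter-Glo luminescence gave cytotoxicity after 18 hours at 37 degrees C. The cells were HepG2 CAGA-GFP in 1% FBS DMEM, stimulated with 500 pg/mL TGF-beta after compound addition. %Activity was normalised to no-cell wells (complete cell-killing) and DMSO (no toxicity), and curves were fitted and classified.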
TGFb inhibitor: TGF-b pathway inhibition. 1.2% of 410,000 active. Potency, µM (titrated, usually from 46.1 µM), for the others: at the highest dose activity, negative = inhibition, most hits filed as inhibitors. HepG2 CAGA-GFP TGF-b/SMAD3 reporter, GFP fluorescence, 18 h; TGF-beta stimulated, 500 pg/mL final; further: on the % scale 0 is the no-effect control and ±100 the full control effect; nearly all actives have a fitted effect of over 65% in size
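HEPG2 CAGA-GFP, 1000 cells/well; 2 h settle, 37 C; cpd via pin tool; TGF-b 500 pg/mL final; 18 h, 37 C; GFP imaging ex488/em500-530; %Activity normalised to -TGF-b and +DMSO controls; CRC fit, curve class.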
HT1080 IDH1KD tx: HT-1080 IDH1 knockdown cell toxicity (counter line); HT-1080 IDH1 knockdown viability, ATP luminescence, 48 h; Potency, µM (top dose mostly 46.1 µM), inactives show at the top dose activity, negative = toxicity, usual class: cytotoxic; 2% of 360,000 active; AID 686971;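 further: 0% = DMSO wells and -100% = cell-free medium wells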
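CellTiter-Glo luminescence after 48 h compound exposure at 37 degrees C of IDH1-knockdown HT-1080 cells in 5% FBS RPMI. %Activity scaled between DMSO wells and cell-free media wells, with curves fitted and assigned curve classes.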
ATXN2 expr inh: ATXN2 expression inhibition. HEK-293 ATXN2-luciferase reporter, luminescence, 24 h. Potency, µM (titrated, usually from 57 µM), without a hit: top-dose activity change, negative = inhibition, actives largely listed as inhibitors. 0.72% of 360,000 active; further: on the % scale 0 is the no-effect control and ±100 the full control effect; nearly all actives have a fitted effect of over 55% in size
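ATXN2-luciferase reporter cells (luciferase flanked by upstream and downstream ATXN2 gene portions) were treated 24 h at 37 °C with compounds at up to 57 uM. SteadyGlo luminescence gave expression; GF-AFC fluorescence gave viability.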
HT1080-NT tox: kills 2HG-producing HT-1080-NT fibrosarcoma cells; HT-1080-NT fibrosarcoma viability, CellTiter-Glo ATP luminescence, 48 h; Potency, µM (doses to about 46.1 µM), without a hit: top-dose activity, negative = less viability, most hits filed as cytotoxic; 1.6% of 360,000 active; AID 686970;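 further: NT is the 2HG producing partner of a matched IDH1 knockdown line; 0% = DMSO-treated cells and -100% = media-only wells without cells; nearly all actives have a fitted effect of over 55% in size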
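Luminescent CellTiter-Glo readout after 48 hours of compound exposure at 37 degrees C defined viability of HT-1080-NT cells. Activity was normalized to DMSO wells and cell-free media wells; concentration-response curves were fitted and assigned curve classes.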
S2 tox: viability counter-screen for ATXN expression inhibitors; S2 cells (HEK-293 line with an ATXN2-luciferase reporter) viability, CellTiter-Fluor protease fluorescence, 24 h; Potency, µM (series often up to 56.7 µM), actives largely listed as cytotoxic; 0.49% of 400,000 active; further: nearly all actives have a fitted effect of over 40% in size
Numbers without * were called inactive. The call rests on the fitted dose curve; in most records, active means well fitted curve in the direction sought with a large enough effect; inconclusive means small, poorly fitted or top-dose-only effect, or another doubt; inactive means no such curve, though single readings can be large; an effect the other way counts as inactive or inconclusive. Potency means the concentration at half of the fitted maximal effect.

Screening CCCCCCC[n+]1ccc(/C=C/c2c(C)[nH]c3ccccc23)c2ccccc21 returned HepG2 viability -113.7% and TGFb inhibitor 12.6µM*.
`CSc1ccc(CNC(=O)c2cc3c(=O)n(Cc4ccco4)ccc3nc2C)cc1` gave HepG2 viability -42.9% and TGFb inhibitor 11.2µM*.
CCn1c(SCC(=O)Nc2ccc(C(C)=O)cc2)nc2nc3c(cc2c1=O)CCCC3 was read as HepG2 viability -19.1%, TGFb inhibitor 2.8%, HT1080 IDH1KD tx -8.9%, ATXN2 expr inh inconclusive, HT1080-NT tox 6.0% and S2 tox 28.2µM*.
CCCCN1CC(c2nc3ccccc3n2CCCCOc2cc(C)cc(C)c2)CC1=O (configuration not stated) was read as HepG2 viability -105.8%, TGFb inhibitor inconclusive, ATXN2 expr inh inconclusive and S2 tox inconclusive.
`COc1cc(Cl)c(C)cc1NC(=O)CSc1nc2c(c(=O)[nH]1)CCC2` gave HepG2 viability 0.9%, TGFb inhibitor -7.7%, ATXN2 expr inh 10.1% and S2 tox inactive.
Screening FC(F)(F)c1cnc(N2CCCN(C(=S)Nc3ccccc3)CC2)c(Cl)c1 returned HepG2 viability -58.3%, TGFb inhibitor inconclusive, HT1080 IDH1KD tx 23.1µM*, ATXN2 expr inh inconclusive, HT1080-NT tox inconclusive and S2 tox inactive.
O=C(/C=C/c1cccc2ccccc12)c1ccncc1 was read as HepG2 viability 11.2µM*, TGFb inhibitor 11.2µM*, HT1080 IDH1KD tx inconclusive, ATXN2 expr inh inconclusive, HT1080-NT tox inconclusive and S2 tox inactive.
O=C(c1ccccc1)c1cc([N+](=O)[O-])ccc1N1CCCC1 was read as HepG2 viability -28.2%, TGFb inhibitor -16.0%, HT1080 IDH1KD tx -19.0%, ATXN2 expr inh -34.6%, HT1080-NT tox -7.3% and S2 tox inactive.
Screening O=C(CCl)Nc1cccc(Oc2ccccc2)c1 returned HepG2 viability -91.8%, TGFb inhibitor 8.91µM*, HT1080 IDH1KD tx inconclusive, ATXN2 expr inh 9.47µM* and HT1080-NT tox inconclusive.
For CCn1cc([N+](=O)[O-])c(C(=O)N2N=C(c3cccc4ccccc34)CC2c2ccccc2O)n1 (configuration not stated) the results were HepG2 viability -55.0%, TGFb inhibitor 12.6µM*, HT1080 IDH1KD tx 17.8µM*, ATXN2 expr inh inconclusive, HT1080-NT tox inconclusive and S2 tox inconclusive.
For C/C(CC(C)(C)C1CCCCC1)=N\NC(N)=S the results were HepG2 viability 11.2µM*, TGFb inhibitor 6.31µM*, HT1080 IDH1KD tx inconclusive, ATXN2 expr inh 31.6µM*, HT1080-NT tox 5.01µM* and S2 tox 31.6µM*.
`COc1ccc(O)c(/C=N/Nc2nc(Nc3ccccc3)nc(-n3nc(C)cc3C)n2)c1` gave HepG2 viability -48.5%, TGFb inhibitor inconclusive, HT1080 IDH1KD tx 16.4µM*, ATXN2 expr inh inconclusive, HT1080-NT tox inconclusive and S2 tox inconclusive.
For CCOC(=O)c1cc(OC(=O)c2ccccc2F)n(-c2ccccc2)n1 the results were HepG2 viability -2.7%, TGFb inhibitor -7.1%, ATXN2 expr inh 3.1% and S2 tox inconclusive.
`COc1cc(-c2nc(-c3ccccc3)c(-c3ccc(Br)cc3)[nH]2)cc(OC)c1O` gave HepG2 viability -70.3%, TGFb inhibitor 12.6µM*, ATXN2 expr inh inconclusive and S2 tox inconclusive.
Screening COc1cccc(C(=O)NCC2Cc3cccc(-c4ncccn4)c3O2)c1OC (configuration not stated) returned S2 tox inactive.
`COc1cc(OC)c(-c2oc3ccccc3c(=O)c2O)c(OC)c1` gave HepG2 viability 3.9%, TGFb inhibitor inconclusive, HT1080 IDH1KD tx inconclusive, ATXN2 expr inh inconclusive, HT1080-NT tox inconclusive and S2 tox inactive.
For CCCOc1ccc(C2c3c(-c4ccccc4O)n[nH]c3C(=O)N2Cc2ccncc2)cc1OCC (configuration not stated) the results were HepG2 viability 2.6%, TGFb inhibitor 16.2%, ATXN2 expr inh -9.0% and S2 tox inconclusive.
O=C(/C=C/c1cccc(Cl)c1)c1ccc([N+](=O)[O-])o1 was read as HepG2 viability 12.6µM*, TGFb inhibitor 3.55µM*, HT1080 IDH1KD tx inconclusive, ATXN2 expr inh 4.47µM*, HT1080-NT tox inconclusive and S2 tox 8.91µM*.
For Cc1ccc(-c2c[n+](CC(=O)Nc3nc(-c4ccccc4)cs3)c3n2CCC3)cc1 the results were HepG2 viability -10.8%, TGFb inhibitor 5.2%, HT1080 IDH1KD tx 23.1µM*, ATXN2 expr inh 0.7%, HT1080-NT tox inconclusive and S2 tox inactive.
Screening COc1cccc(NC(=O)CSc2nc(-c3ccccc3)nc3c2Cc2cc(Cl)ccc2O3)c1 returned HepG2 viability 1.8%, TGFb inhibitor 1.8%, ATXN2 expr inh 8.3% and S2 tox inconclusive.
`Cc1ccc(-c2nc(CS(=O)(=O)CC(=O)Nc3ccc(Br)cc3F)c(C)o2)cc1` gave HepG2 viability -22.8% and TGFb inhibitor -30.0%.
For CCN1/C(=C/C(C)=O)Sc2ccc(OC)cc21 the results were HepG2 viability -13.9%, TGFb inhibitor 5.0%, HT1080 IDH1KD tx -4.0%, ATXN2 expr inh -15.4%, HT1080-NT tox -7.0% and S2 tox inactive.
COc1ccc(S(=O)(=O)Nc2cc(S(=O)(=O)c3ccccc3)c(O)cc2C)cc1 was read as HepG2 viability 2.8%, TGFb inhibitor 16.2%, HT1080 IDH1KD tx -3.8%, ATXN2 expr inh 5.2%, HT1080-NT tox 1.7% and S2 tox inactive.
`Cc1ccccc1-c1ccc(CN2C(C(C)C)C(=O)N(Cc3cn(CCC4OCCO4)nn3)CCS2(=O)=O)cc1` (configuration not stated) gave HepG2 viability -0.3%, TGFb inhibitor inconclusive, HT1080 IDH1KD tx inconclusive, ATXN2 expr inh inconclusive, HT1080-NT tox inconclusive and S2 tox inconclusive.
CC1(C)C(N(O)C(=O)Nc2ccc(Cl)cc2)N(c2ccc(Cl)cc2)C(=O)N1CC(=O)NN=CC=Cc1ccc([N+](=O)[O-])o1 (configuration not stated) was read as ATXN2 expr inh 34.3µM*.
